# Laboratory results from the supplement of paper PMC10981050.
# Where “and” joins values, the source holds several entries; their conditions need not be identical. Identical values can stand only once. Counter-ions that a name gives are not always drawn.
# Columns and labels:
# Experiment in all cases: cell viability relative to vehicle control; higher = less cytotoxic
# Conditions in all cases: 10 µM
# [1] = tested on: K562
# In short: (§1)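 CRISPR-edited mutant clones and isogenic wild-type clones from four leukaemia lines were screened against Selleck bioactive, kinase and epigenetic probe libraries, with identity-inconsistent compounds excluded. Each compound was acoustically dispensed at a single 10 µM dose into 384-well plates holding 2000 cells in 50 µL medium per well. After 48 h the supernatant was removed and CellTiter-Glo luminescence was read. Viability was expressed as percent of the on-plate vehicle control and analysed in Genedata Screener.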
# [2] = tested on: MARIMO
# In short: as §1
# [3] = tested on: MOLM14
# In short: as §1
# [4] = tested on: OCI-AML2
# In short: as §1
Structure (SMILES),cell viability ([1]; SRSF2 genotype: SRSF2 P95H/wt),cell viability ([1]; SRSF2 genotype: SRSF2 wt/wt),cell viability ([2]; SRSF2 genotype: SRSF2 P95H/wt),cell viability ([2]; SRSF2 genotype: SRSF2 wt/wt),cell viability ([3]; SRSF2 genotype: SRSF2 P95H/wt),cell viability ([3]; SRSF2 genotype: SRSF2 wt/wt),cell viability ([4]; SRSF2 genotype: P95H/wt),cell viability ([4]; SRSF2 genotype: wt/wt)
COC(=O)c1ccc2c(c1)nc(NC(=O)c1ccccc1)n2CCCc1ccccc1,77.8% and 75.4%,79.5%,70.1%,91.6%,87.9%,93.7%,64.5%,68.7%
COc1ccc([C@@H]2CC(=O)c3c(O)cc(O)cc3O2)cc1O [Hesperetin],105% and 99.8%,100%,93.3%,112%,107%,108%,86.7%,94.8%
COc1ccc([C@@H]2CC(=O)c3c(O)cc(O[C@@H]4O[C@H](CO)[C@@H](O)[C@H](O)[C@H]4O[C@@H]4O[C@@H](C)[C@H](O)[C@@H](O)[C@H]4O)cc3O2)cc1O [Neohesperidin],109% and 102%,100%,97.2%,102%,104%,109%,116%,127%
CCCCNc1ccc(C(=O)OCCN(C)C)cc1 [Tetracaine hydrochloride (Pontocaine)],99.3% and 87.2%,90.7%,93.4%,105%,92.2%,96.2%,94%,98.4%
CCCCC[C@H](O)/C=C/[C@H]1[C@H](O)CC(=O)[C@@H]1C/C=C\CCCC(=O)O [Dinoprostone],99%,99.1%,91.4%,79.3%,59.1%,62%,74.5%,67.5%
COc1ccc(S(=O)(=O)Nc2nc(-c3cccc([N+](=O)[O-])c3)cs2)cc1OC,104% and 99%,92.7%,97.4%,112%,93.3%,100%,95.4%,108%
CCCc1cc(=O)[nH]c(=S)[nH]1 [Propylthiouracil],107% and 91.6%,94%,93.1%,96.5%,100%,96.8%,106%,110%
CC(=O)N1CCN(c2ccc(NC(=O)Cc3cnc(-c4ccnc(F)c4)c(C)c3)nc2)CC1,88.7% and 84.8%,82.3%,85.7%,97.8%,80.4%,86.7%,91.1%,94.6%
Cc1csc(-c2nnc(Nc3ccc(Oc4ncccc4-c4ccnc(N)n4)cc3)c3ccccc23)c1,67.2% and 86.6%,81.4%,91.6%,77.7%,53.3%,30.5%,38.5%,33.4%
O=C(O)CCC(=O)O [Succinic acid],90.3% and 88.2%,88%,83.8%,96.1%,93.1%,93.6%,85.1%,97.5%
CCOc1cc(C(=O)N2CCC(N3CCN(C)CC3)CC2)ccc1Nc1ncc2c(n1)N(C1CCCC1)c1ccccc1C(=O)N2C,10.3% and 7.13%,15.2%,35.2%,35.2%,0.3%,0.37%,2.24%,10.6%
O=C(/C=C/N1C[C@H]2C[C@@H]1CN2c1ccccn1)c1ccccc1O,93.1% and 98%,97.1%,95.5%,96.5%,102%,99.2%,104%,105%
Nc1cc[nH]c(=O)n1 [Cytosine],102% and 93.8%,99.5%,102%,110%,107%,104%,102%,107%
O=C(c1ccc(C(=O)N2CCC(N3CCCC3)CC2)c(Nc2ccccc2)c1)N1CCC(N2CCCC2)CC1,94.7% and 87.5%,84.1%,81.1%,92.7%,89%,89.4%,93.8%,89.4%
COc1c(O)cc2c(c1O)C(=O)c1c(cc(C)c(O)c1OC)C2=O [Aurantio-obtusin],87% and 81.9%,79.3%,84.5%,84.3%,84.5%,88.9%,97.9%,91.5%
NN1CC(=O)NC1=O [1-Aminohydantoin Hydrochloride],103%,97.1%,99.8%,106%,97.1%,101%,89.2%,106%
CCc1cccc2c3c([nH]c12)C(CC)(CC(=O)O)OCC3 (stereo not drawn) [Etodolac (Lodine)],99.4% and 101%,92.6%,89.7%,96.5%,93%,97.8%,86.8%,93.7%
O=C(O)c1cn(C2CC2)c2cc(Cl)c(F)cc2c1=O [Fluoroquinolonic Acid],108% and 104%,108%,97.5%,101%,104%,110%,104%,110%
C=C1[C@H](CO)[C@@H](O)C[C@@H]1n1cnc2c(=O)[nH]c(N)nc21 [Entecavir hydrate],106% and 109%,106%,101%,96.7%,94.7%,106%,87.7%,94.7%
COc1cc2ncnc(Oc3ccc(CC(=O)Nc4cnn(C(C)C)c4)cc3)c2cc1OC,74.8% and 98.4%,72.4%,113%,107%,16.1%,14.1%,36.1%,42.4%
CCCCCCCCCCCC[N+](C)(C)CCOc1ccccc1 [Domiphen Bromide],7.02% and 4.79%,5.16%,0.45%,0.55%,0.35%,0.39%,0.4%,0.43%

Structure (SMILES),cell viability ([1]; SRSF2 genotype: SRSF2 P95H/wt),cell viability ([1]; SRSF2 genotype: SRSF2 wt/wt),cell viability ([2]; SRSF2 genotype: SRSF2 P95H/wt),cell viability ([2]; SRSF2 genotype: SRSF2 wt/wt),cell viability ([3]; SRSF2 genotype: SRSF2 P95H/wt),cell viability ([3]; SRSF2 genotype: SRSF2 wt/wt),cell viability ([4]; SRSF2 genotype: P95H/wt),cell viability ([4]; SRSF2 genotype: wt/wt)
CN(C)CCCCC(=O)Nc1ccc(NC(=S)NC(=O)c2ccc(C(C)(C)C)cc2)cc1 [Tenovin-6],2.61% and 5.21%,12.4%,1.49%,1.85%,1.6%,0.76%,1.27%,5.3%
CC(C)=CCC[C@](C)(O[C@@H]1O[C@H](CO[C@@H]2O[C@@H](CO)[C@H](O)[C@H]2O)[C@@H](O)[C@H](O)[C@H]1O)[C@H]1CC[C@]2(C)[C@@H]1[C@H](O)C[C@@H]1[C@@]3(C)CC[C@H](O[C@@H]4O[C@H](CO)[C@@H](O)[C@H](O)[C@H]4O[C@@H]4O[C@H](CO)[C@@H](O)[C@H](O)[C@H]4O)C(C)(C)[C@@H]3CC[C@]12C [Ginsenoside Rc],103% and 101%,100%,99.1%,101%,110%,99.2%,104%,93.5%
CCOC(=O)O[C@]1(C(=O)OCCl)CC[C@H]2[C@@H]3CCC4=CC(=O)C=C[C@]4(C)[C@H]3[C@@H](O)C[C@@]21C [Loteprednol etabonate],93.6% and 104%,98%,92.1%,98.5%,96.3%,97.2%,111%,114%
CCCCC(=O)OCC(=O)[C@H]1[C@H](C)C[C@H]2[C@@H]3C[C@H](F)C4=CC(=O)C=C[C@]4(C)[C@@]3(F)[C@@H](O)C[C@@]21C [Diflucortolone valerate],96.5% and 92.7%,104%,95.1%,98.2%,92%,96%,99.4%,118%
C[C@@H]1CC[C@@]2(OC1)O[C@H]1C[C@H]3[C@@H]4CC=C5C[C@@H](O[C@@H]6O[C@H](CO)[C@@H](O)[C@H](O[C@@H]7O[C@H](CO)[C@@H](O)[C@H](O)[C@H]7O)[C@H]6O[C@@H]6O[C@@H](C)[C@H](O)[C@@H](O)[C@H]6O)CC[C@]5(C)[C@H]4CC[C@]3(C)[C@H]1[C@@H]2C [Gracillin],31.2% and 29.4%,1.47%,70.2%,11.4%,12%,0.55%,5.61%,4.21%
Cc1ccc(Sc2cncc3sc(C(N)=O)cc23)cc1,91.6% and 90.7%,90.6%,95.7%,102%,89.3%,100%,68.8%,69.4%
COCCNC(=O)Nc1ccc2nc(-c3cccs3)c(-c3cccs3)nc2c1 [ACSS2 inhibitor],82.9% and 79.4%,84.3%,85.1%,97.7%,89.1%,94.8%,91.5%,95.1%
CC(C)=CCc1cc2c(cc1O)O[C@H](c1ccc(O)cc1)CC2=O [Bavachin],95.2% and 87.3%,100%,96.5%,99.5%,111%,109%,101%,114%
C=CCNC1=C2C[C@@H](C)C[C@H](OC)[C@H](O)[C@@H](C)/C=C(\C)[C@H](OC(N)=O)[C@@H](OC)/C=C\C=C(/C)C(=O)NC(=CC1=O)C2=O [17-AAG (Tanespimycin)],20.1% and 29.1%,25%,27.3%,24.3%,1.11%,1.2%,18.8%,20.6%
C=CCc1ccc(OC(C)=O)c(OC)c1 [Eugenyl acetate],85.8% and 88%,86%,89.7%,90.4%,93.2%,90.1%,91.1%,91.6%
COc1cc(OC)c2c(=O)[nH]c(-c3cc(C)c(OCCO)c(C)c3)nc2c1,81.8% and 87.1%,87.5%,80.1%,71.1%,77.8%,81.3%,79%,86%
O=c1ccc2ccc(OCCCCN3CCN(c4cccc5sccc45)CC3)cc2[nH]1 [Brexpiprazole],37.4% and 28.9%,60.1%,43.1%,39.2%,33%,23.4%,15.4%,21.6%
CS(=O)(=O)c1ccc([C@@H](O)[C@@H](CO)NC(=O)C(Cl)Cl)cc1 [Thiamphenicol (Thiophenicol)],86.1% and 88.3%,87.7%,103%,101%,98.5%,96.8%,97.3%,91.2%
CCc1c(Cl)c(O)c(Cl)c(O)c1C(=O)O[C@H]1[C@H](O)[C@H](OC)[C@H](OC/C2=C\C=C\C[C@H](O)/C(C)=C/[C@H](CC)[C@@H](O[C@@H]3OC(C)(C)[C@@H](OC(=O)C(C)C)[C@H](O)[C@@H]3O)/C(C)=C/C(C)=C/C[C@@H]([C@@H](C)O)OC2=O)O[C@@H]1C [Fidaxomicin],81.3% and 80.5%,78.3%,86.2%,91.3%,74.9%,84.6%,110%,100%
Cc1ccsc1C(=CCCN1CCC[C@@H](C(=O)O)C1)c1sccc1C [Tiagabine],100% and 93.4%,96.7%,91.8%,109%,97%,101%,89%,111%
CCC(=O)O[C@]1(C(=O)CCl)[C@@H](C)C[C@H]2[C@@H]3CCC4=CC(=O)C=C[C@]4(C)[C@@]3(F)[C@@H](O)C[C@@]21C [Clobetasol propionate],88.3% and 95.4%,88.2%,85.1%,96.7%,81.2%,80.8%,90.5%,101%
CCCCCCCCCCCCCCCC(=O)O [Palmitic acid],99.6% and 104%,98.5%,96.4%,114%,100%,103%,95.6%,114%
Nc1ncnc2c1ncn2[C@@H]1O[C@H](CO)[C@@H](O)[C@@H]1O [Vidarabine (Vira-A)],94.6% and 101%,97%,89.9%,93.4%,92.5%,96.1%,101%,102%
CC(C)Oc1ccc(-c2nn([C@@H](C)c3oc4ccc(F)cc4c(=O)c3-c3cccc(F)c3)c3ncnc(N)c23)cc1F,89.1% and 94.3%,87.6%,84.8%,94.9%,77%,71.8%,67.4%,72.3%
COc1cc(S(=O)(=O)O)ccc1O [Sulfogaiacol],106% and 109%,113%,108%,112%,107%,104%,117%,105%
